Assay results from PubChem BioAssay (NCATS).
Where “and” joins values, the source holds several entries; their conditions need not be identical. Equal values may be shown once. Values without a mark were called inactive. Inconclusive results are not listed. A call without a number means that no potency is given here. Calls of active or inactive are those of the source. Calls come from the whole dose curve; as a rule, active = well fitted curve in the direction sought with a large enough effect; inconclusive = small, poorly fitted or top-dose-only effect, or another doubt; inactive = no such curve, though single readings can be large; an effect the other way counts as inactive or inconclusive.

How the values were obtained:
[1] = Tertiary RLuc qRT-PCR qHTS assay for Zika virus inhibitors (AID 1347169); note: nearly all actives have a fitted effect of over 55% in size; note: potency is the fitted concentration of half-maximal effect; for activity change, negative = inhibition: top concentration of the series differs between compounds
How it was run: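 Orthogonal cell-based readout: luminescence measured 1-1.5 hrs after adding live-cell Renilla substrate to Vero cells that had been infected with ZIKV-RLuc (MOI 1-2) post-compound, incubated 48-72 hrs at 37 degrees C.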

[2] = OV-KATE Cancer Cell Toxicity qHTS against the NCATS CANVASS Library (AID 1347345)
How it was run: (§1)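 Following a 4 h pre-incubation of 1000 seeded cells, compounds were pinned in an 11-pnt dilution series and left for 72 h; viability then came from CellTiter-Glo.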

[3] = HPAF-II Cancer Cell Toxicity qHTS against the NCATS CANVASS Library (AID 1347346); conditions: HPAF-II viability, CellTiter-Glo ATP luminescence, 72 h; note: potency is the fitted concentration of half-maximal effect; nearly all actives have a fitted effect of over 55% in size
How it was run: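 First, HPAF-II cells are plated (1000 cells/well) and held 4 h at 37 degrees C. Next, compounds are pin-transferred as an 11-point series. After 72 h, CellTiter-Glo is added and luminescence measured.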

[4] = UWB1.289 Cancer Cell Toxicity qHTS against the NCATS CANVASS Library (AID 1347347); note: nearly all actives have a fitted effect of over 60% in size
How it was run: as §1

[5] = OV-SAHO Cancer Cell Toxicity qHTS against the NCATS CANVASS Library (AID 1347348); note: nearly all actives have a fitted effect of over 55% in size
How it was run: as §1

[6] = SW1088 Cancer Cell Toxicity qHTS against the NCATS CANVASS Library (AID 1347350); conditions: SW1088 viability, CellTiter-Glo luminescence, 72 h; at 38.3 µM (top of the series); note: nearly all actives have a fitted effect of over 75% in size
How it was run: as §1

[7] = U-118MG Cancer Cell Toxicity qHTS against the NCATS CANVASS Library (AID 1347351)
How it was run: as §1

[8] = COV-362 Cancer Cell Toxicity qHTS against the NCATS CANVASS Library (AID 1347352)
How it was run: (§2)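 First, 1000 cells go into each well and rest for 4 hours. Next, an 11-point dilution range is pinned in. Plates then incubate 72 hours before CellTiter-Glo addition and luminescence reading.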

[9] = A2780 Cisplatin Sensitive Ovarian Cancer Cell Toxicity qHTS against the NCATS CANVASS Library (AID 1347353); conditions: A2780 ovarian cancer viability, ATPLite luminescence, 72 h; at 46.1 µM (top of the series); note: nearly all actives have a fitted effect of over 60% in size
How it was run: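 Cells are plated at 750 per well and rest for 4 hours. Compounds are added across eleven concentrations, and incubated 72 hours before ATP is quantified by luminescence.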

[10] = UWB1.289-WTBRCA1 Cancer Cell Toxicity qHTS against the NCATS CANVASS Library (AID 1347354)
How it was run: as §2

[11] = HEK-293 Cancer Cell Toxicity qHTS against the NCATS CANVASS Library (AID 1347355); conditions: HEK-293 viability, CellTiter-Glo luminescence, 72 h; at 46.1 µM (top of the series); note: nearly all actives have a fitted effect of over 65% in size
How it was run: as §2

[12] = HPAF-II 24hr Apoptosis Induction qHTS against the NCATS CANVASS Library (AID 1347356)
How it was run: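 Cells seeded at 500 per well, then compounds pin-transferred in an 11-point concentration series. After 24 hours at 37 degrees C, Caspase-Glo 3/7 was added and luminescence measured following 15 min at room temperature.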

[13] = HEK293 18hr Apoptosis Induction qHTS against the NCATS CANVASS Library (AID 1347357)
How it was run: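 Caspase-Glo 3/7 luminescence (15 min, room temperature) measured apoptosis after an 18-hour, 37 degrees C exposure of HEK293 cells (500 cells/well) to compounds in 11 points.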

[14] = HPAF-II 12hr Apoptosis Induction qHTS against the NCATS CANVASS Library (AID 1347358)
How it was run: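 Cells plated at 500 per well are dosed with compound and incubated 12 hours at 37 degrees C. Caspase-Glo 3/7 reagent is added and, after 15 min at room temperature, luminescence proportional to caspase activity is measured.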

[15] = HEK293 24hr Apoptosis Induction qHTS against the NCATS CANVASS Library (AID 1347359)
How it was run: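 HEK293 cells, 500 per well, exposed to an 11-point compound series for 24 hours at 37 degrees C. Caspase 3/7 activity read by Caspase-Glo luminescence (DEVD substrate) after 15 min at room temperature.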

[16] = HPAF-II 18hr Apoptosis Induction qHTS against the NCATS CANVASS Library (AID 1347360)
How it was run: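 Caspase-3/7 activation was measured with luminescent Caspase-Glo 3/7 reagent (15 min, RT) in HPAF-II cancer cells (500 cells/well). Before detection, cells had been treated for 18 h at 37 C with compounds (11 points).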

[17] = HEK293 12hr Apoptosis Induction qHTS against the NCATS CANVASS Library (AID 1347361)
How it was run: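 HEK293 cells (500/well, DMEM + 10% FBS) were exposed to natural products across an 11-point series for 12 hours at 37 degrees C. Caspase-3/7 activity was then measured with DEVD luciferase luminescence after 15 min at room temperature.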

[18] = system: NAD(P)H diaphorase (Clostridium kluyveri); experiment: Diaphorse counterscreen qHTS: Assay Interference Panel against the NCATS CANVASS Library (AID 1347362)
How it was run: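 Clostridium kluyveri diaphorase in PBS + 0.01% Tween-20 preincubated 15 min with compounds. Resazurin and NADH then added for 5 min at room temperature in the dark; resorufin fluorescence read (ex 525, em 598).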

[19] = target: Luciferin 4-monooxygenase (Photinus pyralis) (UniProt P08659); experiment: Firefly luciferase counterscreen qHTS: Assay Interference Panel against the NCATS CANVASS Library (AID 1347363)
Sequence of Luciferin 4-monooxygenase (Photinus pyralis) (P08659 whole entry, looked up): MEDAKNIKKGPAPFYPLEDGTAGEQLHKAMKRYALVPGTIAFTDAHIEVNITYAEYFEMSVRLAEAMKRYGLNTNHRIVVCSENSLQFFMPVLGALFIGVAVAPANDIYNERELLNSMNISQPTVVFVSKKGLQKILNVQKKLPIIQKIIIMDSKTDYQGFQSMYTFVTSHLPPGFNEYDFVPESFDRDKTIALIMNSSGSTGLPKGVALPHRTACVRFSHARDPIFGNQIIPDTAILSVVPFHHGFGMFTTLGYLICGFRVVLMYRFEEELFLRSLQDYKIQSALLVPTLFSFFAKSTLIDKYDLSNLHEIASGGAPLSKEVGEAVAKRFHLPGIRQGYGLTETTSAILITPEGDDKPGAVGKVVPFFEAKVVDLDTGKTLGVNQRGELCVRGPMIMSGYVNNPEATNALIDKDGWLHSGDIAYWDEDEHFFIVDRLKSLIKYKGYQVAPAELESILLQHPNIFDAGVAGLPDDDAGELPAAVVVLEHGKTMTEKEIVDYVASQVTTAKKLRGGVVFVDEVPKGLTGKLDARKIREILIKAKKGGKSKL
How it was run: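 Purified P. pyralis luciferase (0.04 ug/mL, 4x reagent) added to Tris-acetate buffer with 0.013 mM D-luciferin, 0.013 mM ATP and 13.3 mM Mg-acetate; compounds preincubated 15 min, then luminescence read after 5 min, RT.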

[20] = KB-8-5-11 Cancer Cell Toxicity qHTS against the NCATS CANVASS Library (AID 1347364); note: nearly all actives have a fitted effect of over 75% in size
How it was run: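 Terse: KB-8-5-11, 500 cells/well, 72 hr, 37C/5% CO2, 11-pt titration, CellTiter-Glo readout; confirmatory runs ± 1uM tariquidar in medium.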

CN(Cc1cnc2nc(N)nc(N)c2n1)c1ccc(C(=O)N[C@@H](CCC(=O)O)C(=O)O)cc1
Potency [1]: inactive

CC1COc2c(N3CCN(C)CC3)c(F)cc3c(=O)c(C(=O)O)cn1c23 (stereo unspecified)
Potency [1]: inactive

O=C(c1ccc(F)cc1)C1CCN(CCn2c(=O)[nH]c3ccccc3c2=O)CC1
Potency [1]: inactive

CC(C)(C)C(=O)Oc1ccc(S(=O)(=O)Nc2ccccc2C(=O)NCC(=O)O)cc1
Potency [1]: inactive

Cn1ccc2cc3c(cc21)CCN3C(=O)Nc1cccnc1
Potency [1]: inactive

O=C1Cc2cc(CCN3CCN(c4nsc5ccccc45)CC3)c(Cl)cc2N1
Potency [1]: inactive

COc1ccc2[nH]cc(CCNC(C)=O)c2c1
outcome [2]: inactive | Potency [3]: 5.95 µM (active) | outcome [4]: inactive | outcome [5]: inactive | outcome [6]: inactive | outcome [7]: inactive | outcome [8]: inactive | outcome [9]: inactive | outcome [10]: inactive | outcome [11]: inactive | outcome [12]: inactive | outcome [13]: inactive | outcome [14]: inactive | outcome [15]: inactive | outcome [16]: inactive | outcome [17]: inactive | outcome [18]: inactive | outcome [19]: inactive | outcome [20]: inactive

Cc1ccccc1N1C(=O)c2cc(S(N)(=O)=O)c(Cl)cc2NC1C (stereo unspecified)
Potency [1]: inactive

Cc1ccc(C(=O)Nc2ccc(S(=O)(=O)O)c3cc(S(=O)(=O)O)cc(S(=O)(=O)O)c23)cc1NC(=O)c1cccc(NC(=O)Nc2cccc(C(=O)Nc3cc(C(=O)Nc4ccc(S(=O)(=O)O)c5cc(S(=O)(=O)O)cc(S(=O)(=O)O)c45)ccc3C)c2)c1
Potency [1]: inactive

O=C(Nc1ccc([N+](=O)[O-])cc1Cl)c1cc(Cl)ccc1O
Potency [1]: 0.294 µM (active)

CCOC(=O)Nc1ccc(NCc2ccc(F)cc2)nc1N
Potency [1]: inactive

O=c1c(O)c(-c2ccc(O)c(O)c2)oc2cc(O)cc(O)c12
activity change, negative = inhibition [1]: 52.3% [at 5.25 µM] and 65.1% [at 0.997 µM]

Cc1cnc(C(=O)NCCc2ccc(S(=O)(=O)NC(=O)NC3CCCCC3)cc2)cn1
Potency [1]: inactive
